Data on 5 compounds can be found in PubChem BioAssay.

Calls of active or inactive are those of the source.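 Rule for the calls, unless noted: active = compounds giving at least 50% inhibition in the cell-based MKP-3 phosphatase rescue imaging test; inactive = the rest.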

Test [1] in a line: inhibitors of TNFa-induced NFkB p65 translocation, primary screen, imaging, HUVEC, MLSMR starter and 10KST1 sets (AID 438;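 active = inhibition above 20% together with a positive visual image hit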;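 note: compound added about 3h40 before a 20 min TNFalpha stimulation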;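 for inhibition: signal is the nuclear over cytoplasmic p65 intensity ratio per well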). The note with it: HUVEC TNFa-induced p65 nuclear translocation; cell count: measured here: nuclei count (cytotoxicity indicator), at 2.08 µM; inhibition: at 2 µM, stronger effect = higher value, 0% TNFa-plus-vehicle, 100% no-TNFa wells.
Test [2] in a line: reduction of polyQ htt aggregates in cells – imaging, exon1htt(103Q)mCFP cells, high-content imaging, primary screen (AID 483;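 active = visual image review flags a hit and inhibition of aggregation exceeds 20%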;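 note: compound exposure lasted 3 days before fixation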;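 for nuclei count: percent of the per-plate median nuclei count of sample wells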). Conditions: exon1htt(103Q)mCFP cell line, aggregate imaging, at 2 µM; inhibition of aggregation: stronger effect = higher value; nuclei count: measured here: cell count, toxicity.
Test [3] can be described thus: endothelial E-selectin expression blockers – imaging, HUVEC, immunofluorescence, MLSMR starter and 10KST1 sets, primary screen (AID 487;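 active = visually confirmed hit in the image check and inhibition above 20%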;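 for inhibition: signal is fraction of cell area covered by stained E-selectin grains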;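 for nuclei count: 100% = median nuclei count of all wells on the same plate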). Conditions: HUVEC TNFalpha-induced E-selectin immunofluorescence imaging, at 2 µM; inhibition: stronger effect = higher value; nuclei count: measured here: cell number, toxicity.
Test [4] is described as follows: Primary imaging screen for DUSP6 inhibitors that restore phospho-Erk in transfected HeLa cells, chemical complementation (AID 609).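 For inhibition: phospho-Erk level distribution per well compared with pooled transfected vehicle control wells.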 The note with it: HeLa MKP-3 transfected, phospho-Erk imaging KS statistic, at 10 µM, cells stimulated with TPA for 15 min.
Test [5] deals with Dual specificity protein phosphatase 6 (Homo sapiens) (UniProt Q16828). The description is as above. Conditions: HeLa MKP-3 transfected, phospho-Erk imaging KS statistic; at 10 µM; stronger effect = higher value; cells stimulated with TPA for 15 min.
The target in test [6] is Voltage-gated potassium channel subunit beta-2 (Rattus norvegicus) (UniProt P62483). Kind of test: inhibitors of rat Kvbeta2 reductase activity – biochemical, NADPH fluorescence, primary screen (AID 622;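 active = fluorescence slope higher than the sample average by over 3 SD, cut at about -0.22 in these data, passing the limit was not always enough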;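 note: slope of raw intensity against log time taken from 70 to 1610 s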). Conditions: recombinant KvBeta, 4-cyanobenzaldehyde reduction, at 10 µM, stronger effect = higher value.
Test [7] shares this target. Kind of test: enhancers of rat Kvbeta2 NADPH turnover – biochemical, NADPH fluorescence, primary screen (AID 623;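 active = NADPH fluorescence slope more negative than the mean of all samples by about 3 SD, 99.7% confidence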;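 note: fluorescence intensity change per second fitted from 20 to 320 s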). Conditions: Recombinant KvBeta, NADPH fluorescence decrease slope, 10 min; at 10 µM; stronger effect = lower value.
Test [8] addresses Alpha-2C adrenergic receptor (Homo sapiens) (UniProt P18825). Kind of test: compounds altering alpha2C-coupled GIRK flux – cell-based, HEK293 alpha2C/GIRK1/2, thallium flux, primary screen (AID 624;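 active = fluorescence slope after compound addition differing from the mean of all screened samples at 99.7% confidence, in either direction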;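 note: slope of fluorescence ratio to pre-addition baseline per second over 15 to 24 s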). Conditions: thallium flux BTC fluorescence, at 10 µM, actives lie on both sides.
Test [9] deals with Muscarinic acetylcholine receptor M4 (Homo sapiens) (UniProt P08173). Kind of test: M4-linked GIRK flux change, two-sided – cell-based, HEK293 M4/GIRK, thallium flux, BTC-AM, M4 allosteric agonist project, primary screen (AID 625;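 active = fluorescence slope after compound addition differing from the mean of all tested samples at 99.7% confidence, mostly higher but some lower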;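 note: thallium influx through GIRK channels coupled to M4 in HEK293 cells with BTC-AM dye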). Conditions: at 10 µM, actives lie on both sides.
Test [10] can be described thus: inhibitors of larval lipid processing in zebrafish, primary screen, whole organism, PED6 fluorescence, gall bladder and intestine (AID 686;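 active = a full or partial loss of lipid-probe fluorescence in the fish gall bladder, intestine or both, judged by eye; inactive = no fluorescence loss, or compound toxic to the fish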;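 note: larvae 5 to 7 days old with five fish per well; signal comes from phospholipase A2 cleavage of quenched PED6 carried via bile; overnight exposure to compound and PED6 before scoring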). Conditions: Zebrafish larvae PED6 lipid processing, fluorescence scoring; screened at 20 µM (by protocol).
Test [11] can be described thus: loss of swimming-algae plug formation – whole organism, Chlamydomonas reinhardtii, WT vs cilia-less mutant, absorbance, 96-well, primary screen (AID 463189;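 active = inhibition at or above 50% relative to wild type and mutant plate controls; inactive = inhibition below 50%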;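 note: 0% = wild type cc124 cells in DMSO and 100% = ciliumless bld1 mutant cells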). The note with it: Chlamydomonas reinhardtii gravitaxis, OD600 absorbance, 2 days; at 10 µM; stronger effect = higher value.
Test [12] can be described thus: blockers of RIG-like receptor reporter activation – cell-based, Sendai virus stimulus, luciferase, 10K MLSCN set, TLR/RLR signaling modifier project, primary screen (AID 602276;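 active = inhibition at or above 50% at 10 µM; inactive = inhibition below 50%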;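 note: firefly luciferase from ISG56 promoter only with Renilla not read in this screen; 0% = Sendai virus plus DMSO and 100% = medium plus DMSO without virus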). The note with it: HEK293 RL24 IRF3 luciferase reporter, at 10 µM, stronger effect = higher value. A general note: A reporter such as luciferase makes a cellular process visible.
A short description of test [13]: TLR3 IRF3 reporter activation blockers – cell-based, poly I:C stimulus, luciferase, 10K MLSCN set, primary screen (AID 602277;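 active = inhibition of the reporter signal at or above 50%; inactive = inhibition below 50%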). Conditions: HEK293-TLR3 RL24 IRF3 luciferase reporter, at 10 µM, stronger effect = higher value.
The mark [14] stands for this setting: measured here: cell density z-score.
The mark [15] stands for this setting: measured here: nuclear c-Myc green intensity z-score.
[16] abbreviates: measured here: nuclear pErk red intensity z-score, stronger effect = higher value.

Chain of Alpha-2C adrenergic receptor (Homo sapiens) (P18825 whole entry, looked up): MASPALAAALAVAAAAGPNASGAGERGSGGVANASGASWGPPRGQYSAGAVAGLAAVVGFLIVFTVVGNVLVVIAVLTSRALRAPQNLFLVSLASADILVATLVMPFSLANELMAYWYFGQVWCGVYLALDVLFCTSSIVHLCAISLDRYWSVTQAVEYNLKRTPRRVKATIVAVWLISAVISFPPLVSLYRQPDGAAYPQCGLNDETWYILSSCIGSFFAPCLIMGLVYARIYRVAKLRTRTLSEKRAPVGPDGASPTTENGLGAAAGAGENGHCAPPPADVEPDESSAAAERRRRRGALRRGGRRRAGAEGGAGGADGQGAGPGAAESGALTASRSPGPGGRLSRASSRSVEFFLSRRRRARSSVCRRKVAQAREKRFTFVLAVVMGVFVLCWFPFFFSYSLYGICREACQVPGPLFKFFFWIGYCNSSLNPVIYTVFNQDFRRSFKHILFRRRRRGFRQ
Chain of Voltage-gated potassium channel subunit beta-2 (Rattus norvegicus) (P62483 whole entry, looked up): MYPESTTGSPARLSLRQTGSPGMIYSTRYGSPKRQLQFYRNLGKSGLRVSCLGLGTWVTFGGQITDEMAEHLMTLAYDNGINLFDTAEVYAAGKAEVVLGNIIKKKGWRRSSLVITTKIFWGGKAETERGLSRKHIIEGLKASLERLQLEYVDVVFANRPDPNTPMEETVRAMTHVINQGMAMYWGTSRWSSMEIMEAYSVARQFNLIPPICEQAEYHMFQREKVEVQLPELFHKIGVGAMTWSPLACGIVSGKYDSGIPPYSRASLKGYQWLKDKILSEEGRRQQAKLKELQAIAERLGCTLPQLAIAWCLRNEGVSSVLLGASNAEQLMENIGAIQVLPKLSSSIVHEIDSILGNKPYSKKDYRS
Chain of Muscarinic acetylcholine receptor M4 (Homo sapiens) (P08173 whole entry, looked up): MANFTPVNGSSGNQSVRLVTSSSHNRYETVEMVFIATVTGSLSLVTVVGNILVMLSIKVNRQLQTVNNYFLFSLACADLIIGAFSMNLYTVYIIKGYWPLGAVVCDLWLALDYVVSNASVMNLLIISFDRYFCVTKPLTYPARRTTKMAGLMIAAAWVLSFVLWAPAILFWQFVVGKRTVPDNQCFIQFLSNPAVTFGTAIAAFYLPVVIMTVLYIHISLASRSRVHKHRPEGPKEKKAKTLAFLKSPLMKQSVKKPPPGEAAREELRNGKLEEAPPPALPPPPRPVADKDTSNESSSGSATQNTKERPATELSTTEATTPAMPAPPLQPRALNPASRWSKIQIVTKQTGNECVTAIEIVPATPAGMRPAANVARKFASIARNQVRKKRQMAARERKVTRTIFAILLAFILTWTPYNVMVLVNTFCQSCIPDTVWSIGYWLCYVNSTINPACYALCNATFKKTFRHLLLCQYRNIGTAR
Chain of Dual specificity protein phosphatase 6 (Homo sapiens) (Q16828 whole entry, looked up): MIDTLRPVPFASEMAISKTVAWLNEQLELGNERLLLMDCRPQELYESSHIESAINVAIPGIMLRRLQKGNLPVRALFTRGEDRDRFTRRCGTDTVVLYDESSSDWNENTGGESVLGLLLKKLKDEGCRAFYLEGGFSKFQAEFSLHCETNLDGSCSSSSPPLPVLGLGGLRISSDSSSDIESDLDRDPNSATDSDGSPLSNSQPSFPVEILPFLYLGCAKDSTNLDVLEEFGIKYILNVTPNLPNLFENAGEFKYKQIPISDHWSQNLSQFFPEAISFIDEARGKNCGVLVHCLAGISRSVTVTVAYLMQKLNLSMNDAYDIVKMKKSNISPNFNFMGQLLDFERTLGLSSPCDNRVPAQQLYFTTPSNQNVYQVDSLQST

A word on the inhibition: it is the change of the read-out against control, counted positive when it falls. For `Cc1c(NC(=O)c2coc(=O)c(Br)c2)c(=O)n(-c2ccccc2)n1C`, in [1], the cell count worked out at 620. Moreover, the inhibition is 1.7% (inactive) in test [1]; 4% (inactive) in test [3]; 20.3% (inactive) in [5]; 14% (inactive) in [11]; -5.82% (inactive) in test [12]; 56.8% (active) in test [13]. Moreover, the inhibition of aggregation in test [2] is 3.9% (inactive). Also, the nuclei count in [2] is 101%; in test [3] it was 113%. Moreover, the z-score in test [4] (setting [14]) is -0.496; in [4] (setting [15]), 0.153; in [4] (setting [16]), -1.2. For the same compound, the fluorescence slope in [6] was -0.46 (inactive); in test [9], 0.00586 (inactive). Moreover, the NADPH fluorescence slope in [7] was -2.1e-05 (inactive). Besides, the slope in test [8] was 0.0067 (inactive). In addition, the outcome in [10] was inactive.
Regarding `COc1ccc(OC)c(C2/C(=C(\O)c3ccc4c(c3)OCCO4)C(=O)C(=O)N2CCCN(C)C)c1` (stereo not given), the cell count in test [1] amounted to 490. Moreover, the inhibition in test [1] was -0.9% (inactive); in [3], -76.5% (inactive); in test [5] it was 18.2% (inactive); in test [11], 40.2% (inactive); in [12], 11% (inactive); in test [13], 23.3% (inactive). Also, in [2], the inhibition of aggregation was -12.7% (inactive). Also, the figures for the nuclei count in test [2] and in test [3] were 115% and 130%, respectively. The results for the z-score in test [4] (setting [14]), in [4] (setting [15]) and in test [4] (setting [16]) were 0.935, 0.819 and -1.07, respectively. For the same compound, the figures for the fluorescence slope in test [6] and in test [9] were -0.459 (inactive) and 0.00426 (inactive), respectively. Besides, the NADPH fluorescence slope in test [7] is -0.000132 (inactive). Further, the slope in [8] was 0.0076 (inactive). Further, in [10], the result was inactive.
For the compound `CC(C)CNC(=O)c1c(N)n(/N=C/c2ccccn2)c2nc3ccccc3nc12`, the cell count in test [1] is 533. Moreover, the inhibition in [1] is -2.3% (inactive); in [3], -33.4% (inactive); in [5], 4.37% (inactive); in test [11] it was 31.2% (inactive); in [12] it was -0.468% (inactive); in test [13], -13.1% (inactive). In addition, in [2], the inhibition of aggregation is -1.4% (inactive). Besides, the nuclei count was 105% in test [2] and 129% in test [3]. Further, the results for the z-score in test [4] (setting [14]), in test [4] (setting [15]) and in [4] (setting [16]) were 1.46, -0.805 and -0.75, respectively. The fluorescence slope in [6] is -0.43 (inactive); in test [9] it was 0.0059 (inactive). The NADPH fluorescence slope in test [7] was -3.5e-05 (inactive). For the same compound, the slope in [8] was 0.00506 (inactive). The compound was classed as inactive in [10].
As for `O=C(Nc1ccccc1C(=O)NCCCn1ccnc1)c1ccccc1`, the cell count in test [1] turned out to be 440. Moreover, the inhibition is -10.6% (inactive) in test [1]; -58.9% (inactive) in test [3]; 3.97% (inactive) in [5]; -14.6% (inactive) in test [11]; 12.2% (inactive) in [12]; 22.1% (inactive) in test [13]. In addition, the inhibition of aggregation in test [2] was 9.5% (inactive). In addition, the nuclei count in test [2] is 110%; in test [3], 90.3%. In addition, the z-score in [4] (setting [14]) is 0.245; in test [4] (setting [15]) it was 0.366; in [4] (setting [16]) it was -0.747. Also, the fluorescence slope in [6] was -0.353 (inactive); in test [9], 0.00574 (inactive). In test [7], the NADPH fluorescence slope was 1.7e-06 (inactive). In addition, the slope in test [8] is 0.00553 (inactive). Moreover, in test [10], the outcome was inactive.
For the compound `C=C(C)C1Cc2c(C)nn(-c3nc(C)cc(C)n3)c2C1` (stereo not given), the cell count in test [1] was 462. Besides, the inhibition in test [1] is -2.7% (inactive); in test [3] it was -50.5% (inactive); in [5], 1.98% (inactive); in test [11], 51.6% (active); in [12], 11.3% (inactive); in [13] it was 16.4% (inactive). Besides, in test [2], the inhibition of aggregation was 5% (inactive). The nuclei count in test [2] came out at 84.7%; in [3] it was 121%. Also, the results for the z-score in test [4] (setting [14]), in test [4] (setting [15]) and in [4] (setting [16]) were 0.411, 1.2 and 0.938, respectively. Besides, the fluorescence slope in test [6] is -0.396 (inactive); in test [9] it was 0.00615 (inactive). Moreover, the NADPH fluorescence slope in test [7] was -3.5e-05 (inactive). Besides, the slope in test [8] was 0.00521 (inactive). For the same compound, in test [10], the result was inactive.
